# Screening results from PubChem BioAssay.
# KCNQ2 inh: KCNQ2 (rat) channel inhibition. O88943. CHO-K1 KCNQ2, FluxOR thallium flux, 20 min; hits give low values. AID 2156. B-score at 10 µM. 310,000 compounds, 1.1% hits;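 active = fluorescence ratio B-score at most minus 3 library SDs, with starting brightness B-score within 2 library SDs, cut at about -5.5 in these data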
# KCNQ2 enhance: KCNQ2 (rat) channel potentiation. 310,000 compounds, 0.54% hits. B-score at 10 µM. AID 2239. O88943. CHO-K1 KCNQ2, FluxOR thallium flux fluorescence; hits give high values;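 active = fluorescence ratio B-score at least 3 SD of library B-scores, with initial fluorescence B-score within 3 of them, cut at about 5.3 in these data; same plate scores as AID 2156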;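 also: B-score of peak minus minimum over baseline fluorescence ratio after K+ and Tl+ stimulus; positive B-score means potentiation of KCNQ2 with more thallium influx and brighter signal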
# Kir21 confirm: confirmation of mouse Kir2.1 potassium channel inhibitors; shares compounds with KCNQ2 enhance; 2,300 compounds, 41% hits; Tl flux remaining, % of negative control (hits give low values), % at 10 µM; Kir2.1-expressing cells, FluxOR thallium flux fluorescence; hits give low values;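 active = Primary-screen hit whose thallium flux fell at least 3 control SD below untreated wells in both duplicates, with normal baseline fluorescence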;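 also: 0% = blank wells without stimulus and 100% = stimulated no-compound controls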
# HEK293 Tl flux: alters thallium flux in parental HEK293 cells, Kir2.1 counter-screen; shares compounds with KCNQ2 enhance; FluxOR thallium flux fluorescence; 0% = unstimulated blank wells; FluxOR signal as % of negative control (100 = no effect), % at 10 µM; 2,300 compounds, 19% hits;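 active = dye signal at least 3 control SD above or below untreated wells in both duplicates, raw fluorescence within 3, either direction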;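 also: percent is based on the flux ratio of peak minus minimum fluorescence over baseline F0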
# CHO-K1 ctr: counter-screen for KCNQ2 potentiators: effect in parental CHO-K1 cells; 1,200 compounds, 43% hits; AID 2282; activity increase over 3SD of controls, % at 10 µM; FluxOR thallium flux fluorescence; zero = vehicle mean+3SD, 100% = vehicle-minus-blank window; shares compounds with KCNQ2 enhance;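 active = signal rise of at least 3 SD above the untreated control mean, in both duplicate wells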;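 also: counter screen of KCNQ2 potentiator hits so any rise reflects channel-independent effects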
# KCNQ1 sel pot: tests whether KCNQ2 potentiators also act on human KCNQ1; CHO KCNQ1 stable, FluxOR thallium flux fluorescence; beyond 3SD, as % of vehicle-control signal; shares compounds with KCNQ2 enhance; 1,200 compounds, 28% hits; activation over 3SD threshold, % at 10 µM;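 active = fluorescence ratio rise of at least 3 SD of vehicle wells above their mean, in both replicate wells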;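 also: 0% = vehicle mean plus 3 SD and 100% = vehicle minus unstimulated blank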
# KCNQ2 pot conf: confirmation of rat KCNQ2 potassium channel potentiators; shares compounds with KCNQ2 enhance; CHO-KCNQ2 cells, FluxOR thallium flux fluorescence; potentiation, less the hit threshold, % at 10 µM; 1,200 compounds, 68% hits; AID 2287;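 active = fluorescence ratio rising 3 SD or more over the vehicle control mean in both replicates, plus primary screen hit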;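 also: peak minus minimum thallium fluorescence divided by baseline after K/Tl stimulus; 0% = vehicle mean plus 3 SD and 100% = vehicle minus unstimulated blank difference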
# Kir21 spec: selectivity of KCNQ2 potentiators: effect on mouse Kir2.1. shares compounds with KCNQ2 enhance. 1,200 compounds, 2% hits. AID 2345. activity over 3SD threshold, % at 10 µM. HEK293 Kir2.1, FluxOR thallium flux fluorescence;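 active = fluorescence ratio rise of at least 3 SD above the vehicle-control mean, seen in both replicates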;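 also: 0% = vehicle mean plus 3 SD and 100% = vehicle minus no-stimulus blank window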
# KCNQ2 W236L pot: rat KCNQ2 W236L mutant potentiation by KCNQ2 potentiators; shares compounds with KCNQ2 enhance; CHO KCNQ2-W236L, automated patch clamp current; current increase over 3SD of negative controls (%), hits give high values, % at 25 µM; 940 compounds, 10% hits; AID 2558;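 active = current increase at least 3 SD of the untreated controls above them in both duplicate recordings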
# Target sequence (O88943 whole entry W236L, looked up): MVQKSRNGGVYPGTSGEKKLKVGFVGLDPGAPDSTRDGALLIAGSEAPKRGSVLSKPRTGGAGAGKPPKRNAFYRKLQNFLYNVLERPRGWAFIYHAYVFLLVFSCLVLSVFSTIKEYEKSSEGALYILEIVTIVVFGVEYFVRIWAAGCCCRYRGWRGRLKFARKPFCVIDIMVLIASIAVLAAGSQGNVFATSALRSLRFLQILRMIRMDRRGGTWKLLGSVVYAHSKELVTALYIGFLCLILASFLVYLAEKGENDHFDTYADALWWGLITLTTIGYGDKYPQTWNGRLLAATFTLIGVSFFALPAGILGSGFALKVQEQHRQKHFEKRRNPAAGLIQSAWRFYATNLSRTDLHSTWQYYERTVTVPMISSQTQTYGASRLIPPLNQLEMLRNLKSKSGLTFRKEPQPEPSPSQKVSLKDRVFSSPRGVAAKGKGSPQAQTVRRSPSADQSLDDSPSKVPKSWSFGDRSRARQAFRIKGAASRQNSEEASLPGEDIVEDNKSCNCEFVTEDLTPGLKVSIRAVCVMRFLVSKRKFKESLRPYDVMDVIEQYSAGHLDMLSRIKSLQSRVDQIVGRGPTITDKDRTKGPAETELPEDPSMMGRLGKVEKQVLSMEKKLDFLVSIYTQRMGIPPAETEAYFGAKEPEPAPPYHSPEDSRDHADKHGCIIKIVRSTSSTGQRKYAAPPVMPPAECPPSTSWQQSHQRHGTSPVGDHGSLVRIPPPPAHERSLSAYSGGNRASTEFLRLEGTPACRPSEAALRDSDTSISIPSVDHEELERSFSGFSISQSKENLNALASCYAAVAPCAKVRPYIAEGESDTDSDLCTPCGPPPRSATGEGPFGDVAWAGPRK
# * marks the source's active call; other numbers are inactive results; i = inactive; nt = no result given; ! = not confirmed by another sample. This is a sample that favours compounds with a hit; in the whole collection about 1.6% have one here.
SMILES,KCNQ2 inh,KCNQ2 enhance,Kir21 confirm,HEK293 Tl flux,others
O=C(c1cc2ccccc2o1)N1CCN(c2cccc(Cl)c2)CC1,i,1.6,nt,nt,
Cc1ccc(-c2csc(=S)[nH]2)cc1,i,22*,i,538%*,CHO-K1 ctr=-23;KCNQ1 sel pot=23*;KCNQ2 pot conf=84*;Kir21 spec=11*;KCNQ2 W236L pot=i
O=C1NCCCC1C(=O)Nc1ccccc1C(F)(F)F (configuration not stated),i,1.9,nt,nt,
CCCCSc1nc(NCc2ccco2)c2c3c(sc2n1)COC(C)(C)C3,i,nt,nt,nt,
N=c1c2c(-c3ccccc3)c(-c3ccccc3)n(Cc3ccco3)c2ncn1CCCn1ccnc1,i,nt,32%*,64%*,
COc1cc(C(=O)OCC(=O)NC2CCCC2)cc(NC(=O)c2ccco2)c1OC,i,11*,i,i,CHO-K1 ctr=-9;KCNQ1 sel pot=-9;KCNQ2 pot conf=-15;Kir21 spec=-18
CCCCn1c(C(C)NC(=O)CC)nc2ccccc21 (configuration not stated),i,0.1,nt,nt,
Cc1ccc(C2Cc3cc(O)c(O)cc3CN2)cc1 (configuration not stated),i,nt,28%*,62%*,
COc1ccc(CNc2nc(-c3cccnc3)nn2S(C)(=O)=O)cc1,i,0.56,nt,nt,
CCN1CCN(C(=O)CS(=O)Cc2nc(-c3cccc(C)c3)oc2C)CC1 (configuration not stated),i,nt,nt,nt,
O=S(=O)(NCc1csc(-c2cccnc2)n1)c1ccc(Br)cc1,i,0.45,72%*,i,
COc1ccc(-n2nc3c(c2NC(=O)c2cc4ccccc4o2)CS(=O)(=O)C3)cc1,i,nt,nt,nt,
CC(NC(=O)/C(C#N)=C/c1ccc([N+](=O)[O-])o1)c1ccccc1 (configuration not stated),i,nt,i,64%*,
CCOC(=O)COc1cc(N)c(Cl)cc1Cl,i,0.24,nt,nt,
COc1cc(OC)cc(C(=O)NCC(=O)OCC(=O)N2CC(C)CC(C)C2)c1 (configuration not stated),i,0.63,nt,nt,
O=C(Nc1nnc(-c2ccc3c(c2)CCCC3)o1)c1ccc(Cl)cc1Cl,i,8.9*,i,255%*,CHO-K1 ctr=-12;KCNQ1 sel pot=69*;KCNQ2 pot conf=15*;Kir21 spec=-31;KCNQ2 W236L pot=i
c1nc2nc3c(c(N4CCOCC4)n2n1)CCCC3,i,17*,i,i,
CC(C)CCn1cnc2c(oc3nc4c(cc32)CCCC4)c1=O,i,0.05,nt,nt,
CC(C)CCNC(=O)C1CC(=O)N(CCc2ccccc2)C1 (configuration not stated),i,0.45,nt,nt,
COC(=O)c1ccsc1NC(=O)CN1CCN(c2ncccn2)CC1,i,nt,nt,nt,
C/C(N)=C(/C#N)C(=O)COC(=O)C1CCC(C(C)(C)C)CC1 (configuration not stated),i,5.3,28%*,i,CHO-K1 ctr=8.1*;KCNQ1 sel pot=-36;KCNQ2 pot conf=7.8*;Kir21 spec=-102;KCNQ2 W236L pot=i
COc1cccc(C(C)NC(=S)NCc2ccc(Cl)cc2)c1 (configuration not stated),i,0.34,52%*,i,
COCC1CCCCN1C(=O)c1ccc(OC2CCN(CCc3ccccc3)CC2)cc1 (configuration not stated),i,2.1,nt,nt,
CC(=O)Nc1cccc(NC(C)=C(C#N)C#N)c1,i,0.62,nt,nt,
COC(=O)CCCC(=O)NC1CCCc2c1cnn2-c1ccc(F)cc1F (configuration not stated),i,0.83,nt,nt,
SMILES,KCNQ2 inh,KCNQ2 enhance,Kir21 confirm,HEK293 Tl flux,others
Cc1ccc(S(=O)(=O)N2CCN(C(=O)COC(=O)c3ccc(O)cc3)CC2)c(C)c1,i,nt,nt,nt,
CCCCCN(C(=O)CCC(=O)OCC(=O)N1CCCCC1C)c1c(N)n(CCCC)c(=O)[nH]c1=O (configuration not stated),i,1.8,nt,nt,
CCOC(=O)N1CCN(C(=O)CNC(=O)c2ccc(Br)o2)CC1,i,1.4,nt,nt,
N#Cc1nc(Cc2cccc3ccccc23)oc1N1CCN(c2ccccc2)CC1,i,nt,nt,nt,
O=C1CCCS(=O)(=O)c2ccccc21,i,nt,nt,nt,
CC(C)(C)c1ccc(NC(=O)Cn2cnc3cc([N+](=O)[O-])ccc3c2=O)cc1,i,0.02,nt,nt,
CCc1c(C)nc(N2CCN(c3ccc(OC)cc3)CC2)[nH]c1=O,i,nt,nt,nt,
CCCCn1c(N)c(N(CC(C)C)C(=O)CSCc2ccc(Cl)c(Cl)c2)c(=O)[nH]c1=O,i,1.4,nt,nt,
COc1ccc(OC)c(C2=NOC(C(=O)Nc3cc(C)on3)C2)c1 (configuration not stated),i,0.75,nt,nt,
COc1ccc(Cl)cc1NC(=O)CCN1C(=O)C2C3C=CC(C4CC34)C2C1=O (configuration not stated),i,nt,nt,nt,
O=C(CN1CCN(Cc2ccc(Cl)cc2)CC1)N/N=C/c1ccccc1F,i,0.12,nt,nt,
CSc1ccc2c(c1)C(N1CCN(C)CC1)Cc1ccccc1S2 (configuration not stated),-6.8*!,-6.8,40%*,i,
Cc1cccc(/C=C2/S/C(=N/N=C3\CC4CCC3(C)C4(C)C)NC2=O)c1 (configuration not stated),i,21*,i,i,CHO-K1 ctr=-17;KCNQ1 sel pot=-26;KCNQ2 pot conf=-6;Kir21 spec=-19;KCNQ2 W236L pot=i
O=C(NCCc1ccc(Cl)cc1)C1(c2ccccc2)CC1,i,nt,34%*,i,
COc1ccc(C(=O)NNc2ccccc2)cc1,i,nt,nt,nt,
COc1ccc(/C(N)=N/OC(=O)CCc2ccccc2)cc1OC,i,nt,nt,nt,
O=C(Nc1nnc(-c2ccc3c(c2)CCCC3)o1)c1ccccc1Cl,i,9.4*,i,i,CHO-K1 ctr=-22;KCNQ1 sel pot=-15;KCNQ2 pot conf=12*;Kir21 spec=-21;KCNQ2 W236L pot=i
Cc1onc(-c2ccccc2)c1C(=O)Nc1ccc(Br)cc1Cl,i,nt,nt,nt,
CCN(CC)S(=O)(=O)c1ccc(NC(=O)CCNC(=O)c2ccccc2)cc1,i,1.8,nt,nt,
O=C(COC(=O)C1(c2ccc(Cl)cc2)CCCC1)Nc1ncc(C(F)(F)F)cc1Cl,i,nt,nt,nt,
CCn1c(SC)nnc1C1CCN(CC(=O)Nc2ccccc2N2CCOCC2)CC1,i,1.7,nt,nt,
COC(=O)c1cc(S(=O)(=O)NCc2ccc(Br)cc2)c[nH]1,i,0.05,nt,nt,
O=S(=O)(NC12CC3CC(CC(C3)C1)C2)c1ccc(F)cc1,i,nt,nt,nt,
CC(C)(C)c1ccc(C(=O)Nc2nnc(C3=COCCO3)o2)cc1,i,3.6,nt,nt,
O=[N+]([O-])c1ccc(Oc2ccc(S(=O)(=O)Nc3ccccc3)cc2)cc1,i,3.2,nt,nt,
